Compound activity (PubChem BioAssay)
Rab9 promoter act: activators of Rab9 promoter; 320,000 tested, 2.8% active; Potency, µM (top dose mostly 9.22 µM), for inactives: at the highest dose activation, negative = inhibition, most hits filed as activators; Huh7 Rab9 promoter-luciferase reporter, luminescence, 24 h; further: % of control where 0% means no effect; nearly all actives have a fitted effect of over 60% in size
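Cell-based reporter: Huh7 stable for Rab9 promoter-driven luciferase, plated in reduced-serum medium with 10% FBS at 1500 cells/well, compound-treated 24 h at 37 °C, luminescence read after 10 min reagent.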
FLuc modulator: counter-screen for miR-21 project: firefly luciferase inhibitors or activators; P08659; purified FLuc, Km substrates, luminescence inhibition; Potency, µM (titrated, usually from 57.5 µM), inactives show at the top dose activity change, negative = inhibition, usual class: inhibitors; 360,000 tested, 6.9% active;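 further: plate controls were vehicle for no effect and reference inhibitor for full effect; nearly all actives have a fitted effect of over 55% in size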
Target sequence (P08659 whole entry, looked up): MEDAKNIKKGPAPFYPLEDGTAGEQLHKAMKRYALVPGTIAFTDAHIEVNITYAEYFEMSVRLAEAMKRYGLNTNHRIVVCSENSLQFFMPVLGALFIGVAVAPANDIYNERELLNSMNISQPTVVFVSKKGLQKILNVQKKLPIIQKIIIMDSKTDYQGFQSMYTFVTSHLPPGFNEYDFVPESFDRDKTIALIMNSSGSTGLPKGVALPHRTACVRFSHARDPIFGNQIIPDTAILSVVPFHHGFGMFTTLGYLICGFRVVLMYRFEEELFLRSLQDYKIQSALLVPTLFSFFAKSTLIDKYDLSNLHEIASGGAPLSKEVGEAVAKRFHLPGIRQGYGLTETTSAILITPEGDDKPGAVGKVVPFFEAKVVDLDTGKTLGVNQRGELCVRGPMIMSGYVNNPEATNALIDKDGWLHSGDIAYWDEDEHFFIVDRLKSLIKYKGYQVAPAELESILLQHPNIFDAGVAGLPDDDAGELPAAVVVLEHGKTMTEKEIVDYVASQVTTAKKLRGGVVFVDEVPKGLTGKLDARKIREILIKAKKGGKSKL
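Biochemical qHTS of compounds, final roughly 60 µM downward over six points, against 10 nM purified firefly luciferase using Km concentrations of substrates (10 uM D-luciferin, 10 uM ATP) in Tris acetate pH 7.5 buffer; luminescence output.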
ELG1 DNA repair: ELG1-dependent DNA repair inhibition. HEK293T ELG1-luciferase reporter, luminescence, 16 h; DNA damage induced by 5-fluorouridine. Potency, µM (top dose mostly 46.1 µM), without a hit: top-dose activity change, negative = inhibition, usual class: inhibitors. 330,000 tested, 2.3% active. AID 504467; further: on the % scale 0 is the no-effect control and ±100 the full control effect; nearly all actives have a fitted effect of over 55% in size
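Luminescence from the luciferase reporter, measured 30 min after ONE-Glo reagent at room temperature, was the read-out. Beforehand, 2,000 cells per well were exposed for 16 hr at 37 °C to 5-fluorouridine together with compound or vehicle.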
SMN2 splice up: increases expression of the SMN2 splice variant; AID 1458; HEK293 SMN2-luciferase splicing reporter, luminescence, 30-36 h; 210,000 tested, 2.8% active; Potency, µM (top dose mostly 46.1 µM), without a hit: at the top dose activity change, positive = activation, hits mostly activators; further: % of control where 0% means no effect; nearly all actives have a fitted effect of over 55% in size
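HEK293 cells carry an SMN2 […]–luciferase reporter in which exon 7 inclusion puts luciferase in frame. Cells were plated 10-12 h before compound addition, then incubated 30-36 h at 37C. ONE-Glo luminescence was read; sodium butyrate at 4.5 mM final served as control.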
NPC1 promoter act: activators of NPC1 promoter | Huh7 NPC1 promoter luciferase reporter, 24 h | Potency, µM (doses to about 9.22 µM), without a hit: at the highest dose activation, most hits filed as activators | 320,000 tested, 2.4% active | AID 485313; further: % of control where 0% means no effect; nearly all actives have a fitted effect of over 60% in size
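Huh7 cells stably carrying NPC1 promoter–luciferase, plated in Opti-MEM with 10% FBS for 2 h, were exposed to compound in DMSO for 24 h at 37 °C; luciferase reagent was added for 10 min and luminescence read.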
ELG1 genotoxic: genotoxicity induction in ELG1-luciferase HEK293T cells; AID 504466; HEK293T ELG1-luciferase reporter, luminescence, 16 h; Potency, µM (highest dose often 46 µM), for inactives: top-dose activity change, positive = activation, usual class: activators; 330,000 tested, 1.3% active; further: % of control where 0% means no effect; nearly all actives have a fitted effect of over 60% in size
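Genotoxicity was scored as increased ELG1-luciferase reporter signal, measured by ONE-Glo luminescence (30 min, room temperature). Compound or vehicle exposure of the HEK293T reporter cells lasted 16 hr at 37°C.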
* hit, by the source's call; ? = inconclusive; nt = not tested or not shown; [ ] = another dose, or the depositor's remark. The list is not random: actives were taken first. Their share in the collection is about 9.2%. The call rests on the fitted dose curve; in most records, active means well fitted curve in the direction sought with a large enough effect; inconclusive means small, poorly fitted or top-dose-only effect, or another doubt; inactive means no such curve, though single readings can be large; an effect the other way counts as inactive or inconclusive. Potency means the concentration at half of the fitted maximal effect.

SMILES | Rab9 promoter act | FLuc modulator | ELG1 DNA repair | SMN2 splice up | NPC1 promoter act | ELG1 genotoxic
COc1ccc(Cc2nc(-c3cccs3)no2)cc1OC | -6% | ? | -6% | -24% | 1% | -2%
C/C(=N\NC(=O)c1ccccc1F)c1cccc(NC(=O)c2ccc(C)cc2)c1 | ? | 2.4µM* | ? | nt | ? | ?
O=C(N/N=C/c1ccc(O)cc1)c1ccncc1 | -3%[1.84 µM] | -20% | 2% | nt | -1% | -1%
CN(C(=O)CSc1nc2ccccc2n1CC(=O)N(C)C1CCCCC1)c1ccc(F)cc1 | nt | -5% | nt | nt | nt | nt
Cc1ccc2cc(/C=N/NC(=O)c3ccc(F)cc3)c(Cl)nc2c1 | 0% | -2% | 13% | -22% | -3% | ?
CC(=O)c1ccc(-c2ccc(C(=O)N3CCC(C(N)=O)CC3)o2)cc1 | 29% | ? | ? | nt | ? | ?
C=CCN1CC(=O)N2C(C)c3[nH]c4ccccc4c3C[C@H]2C1=O (stereo partly drawn) | -4%[1.84 µM] | -1% | 3% | nt | -4% | 1%
COc1ccccc1N1CCN(C(=O)Cn2c(=O)n3nc(-c4cccc(C)c4)nc3c3ccccc32)CC1 | nt | 3% | nt | nt | nt | nt
Cc1ccc(S(=O)(=O)CC(=O)c2ccc3c(c2)OCCO3)cc1 | ? | 13µM* | -11% | nt | ? | 0%
O=C(Cc1ccccc1)Nc1ccc(N2CCCCC2)cc1 | ? | 6µM* | ? | 11µM* | 1.8µM* | 3.3µM*
CCC(C)(C)C1CCC2(CC1)NC(=O)N(CC(=O)N(C)CCOc1ccc(Cl)cc1)C2=O (stereo not drawn) | -11% | -1% | -5% | nt | -12% | 8%
COc1ccc(/C=N/Nc2ccc(C(=O)O)cc2)c(OC)c1OC | 3.2µM* | 15µM* | ? | nt | 2.8µM* | 16%
COc1ccccc1/C=C/C=N/NC(=O)c1ccc2nc[nH]c2c1 | 1% | 17µM* | -1% | -19% | -1% | -24%
O=C(/C=C/c1ccco1)Nc1ccccc1N1CCCCC1 | -1% | 1% | -23% | -7% | -2% | -11%
Cn1nc(C(F)(F)F)c(/C=N/OC(=O)c2ccccc2Cl)c1SCc1ccccc1Cl | -10% | -2% | 13µM* | -26% | -6% | -16%
Clc1cccc(-n2ncc3c(NC4CCCCCC4)ncnc32)c1 | nt | 6µM* | nt | nt | nt | nt
CCN(Cc1ccccc1)C(=O)Cn1c(=O)n(-c2ccc(C)c(C)c2)c(=O)c2c(C)c(C)sc21 | nt | -12% | nt | 0% | nt | nt
CC(=O)Nc1cccc(NC(=O)COc2ccc3c(c2)OCO3)c1 | 28% | 9.5µM* | ? | nt | 5% | 9%
COc1ccccc1/C=C/C=N/n1c(-c2ccccc2)n[nH]c1=S | 13% | 15µM* | ? | nt | 2% | -5%
COc1ccc(NC(=O)c2cn(-c3ccccc3)nc2-c2ccncc2)cc1 | -2% | ? | ? | -3% | -5% | -8%
CCOC(=O)c1ccc(N2C(=O)c3n[nH]c(-c4cccs4)c3C2c2ccc(O)c(OC)c2)cc1 (stereo not drawn) | nt | 20% | nt | -39% | nt | nt
O=C(COC(=O)C1C2CC3OC(=O)C1C3C2)Nc1ccc(Cl)cc1 (stereo not drawn) | -2% | -2% | -4% | nt | -5% | 5%
CCOc1ccc(OCc2cccc(C(=O)O)c2)cc1 | -25% | 0.017µM* | ? | 0.032µM* | -22% | -29%
Cc1ccsc1C(=O)OC1CCOC1=O (stereo not drawn) | -1% | 2% | 5% | 25µM* | -2% | 0%
Cc1nc(NC(=O)c2cc3c(s2)CCCCC3)sc1C(=O)N(C)C | ? | 13µM* | ? | ? | ? | ?
COc1cc(C(=O)N(Cc2ccc(F)cc2)Cc2ccco2)cc(OC)c1OC | nt | -7% | nt | -3% | nt | nt
CS(=O)(=O)N1CCc2cc(S(=O)(=O)NCc3ccccc3Cl)ccc21 | nt | 0% | nt | nt | nt | nt
C=CCn1c(/N=C/c2ccc(N(C)C)cc2)nc2ccccc21 | 9% | 0.13µM* | 10% | nt | 0% | 0%
O=C(N[C@H]1C/C=C\C[C@@H](CC(=O)N(CCO)Cc2ccccc2)C(=O)N[C@H](Cc2c[nH]c3ccccc23)COC1=O)OCC1c2ccccc2-c2ccccc21 | nt | nt | 21µM* | nt | nt | -5%
